Source: PubChem BioAssay AID1857 (The Scripps Research Institute Molecular Screening Center, 2009)
Among all 1,300 compounds or so, about 290 (22%) were called active.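 The calls were made as follows: active = inhibition above the mean of all tested compounds plus 3 SD (cut at about 19% in these data); inactive = the rest.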 A selection follows.

The molecules below were run on VIM-2 metallo-beta-lactamase (Pseudomonas aeruginosa) (assay: VIM-2 CCF2 hydrolysis inhibition, orthogonal readout – biochemical, FRET, epi-absorbance artifact exclusion, artefact control for selective VIM-2 inhibitor project, confirmation (AID 1857;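 also: 0% = VIM-2 plus DMSO and 100% = no enzyme wells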)). Details: purified VIM-2, CCF2 FRET substrate hydrolysis; at 5.6 µM; stronger effect = higher value.

inhibition, inactive:
COc1cc(/C=N/Nc2nn3cnnc3c3ccccc23)cc(OC)c1OC 0.17%
NC(=O)C1CCN(C(=O)COc2ccc3c4c(c(=O)oc3c2)CCC4)CC1 -2.54%
CCOc1cc(/C=C2\SC(N3CCCC(C)C3)=NC2=O)ccc1O (configuration not stated) -2.85%
CCOC(=O)N1CCN(C(=O)C2CCN(c3ncnc4c3sc3cccc(F)c34)CC2)CC1 1.58%
COc1ccc(Nc2cc(C)nc(-n3nc(C)cc3C)n2)cc1 -53.5%
CCN1CCN(C(=O)Cn2nc(C)n3c(cc4c(OC)cccc43)c2=O)CC1 1.55%
Cc1ccc2nc(C)c3c(c2c1)N(c1ccccc1)CC3 -1.46%
O=c1[nH]c(-c2ccccc2)c(-c2ccccc2)[nH]1 -3.81%
COC(=O)c1ccc(-c2noc(CN(Cc3ccccn3)CC3CCCO3)n2)cc1 (configuration not stated) -11.9%
O=C(COc1cc2oc(=O)c3c(c2cc1Cl)CCC3)NCCCN1CCOCC1 -0.64%
COc1ccc(-c2nn3c(-c4ccccc4)nnc3s2)cc1OC 1.85%
CCOc1cc(/C=C2\SC(N3CCCCC3)=NC2=O)ccc1O 1.41%
COC(=O)c1c(NC(=O)c2ccc(S(=O)(=O)N3CCOCC3)cc2)sc2c1CCN(C(C)C)C2 1.2%
Cc1cc([N+](=O)[O-])c(-c2ccc(/C=N/n3cnnc3)o2)cc1Cl -0.73%
Cn1c(=O)c2c(nc(N3CCOCC3)n2CCNC2=NCCC2)n(C)c1=O 1.09%
CCCc1ccc(OCCNC(=O)c2ccco2)cc1 -1.44%
CCN1CCCC1CNC(=O)c1cc2c(=O)n(C)c3ccccc3c2n1C (configuration not stated) -2.42%
Cc1nc2ccccc2c2oc(C(=O)NCCCN3CCC(C)CC3)cc12 1.71%
COc1nc(N=C(N)N)nc2c(C)cccc12 -4.99%
CC1CCCC(C)N1CCCNC(=O)c1cc2c(=O)n(C)c3ccccc3c2n1C (configuration not stated) -7.42%
Fc1ccc(-c2ccc(CNCc3ccccn3)o2)cc1Cl -13.3%
O=C(NC(=S)Nc1ccccc1C(=O)O)c1ccc(-c2ccc(Br)cc2)o1 11.2%
Cc1cc(NCc2ccco2)n2c(nc3ccccc32)c1C#N -12.9%
Cc1cc(C)c2nc3nc(C)cc(C)c3c(N)c2c1 -10.3%
CCN(CC)c1ccc2cc(C(N)=O)/c(=N\NC(=O)c3ccncc3)oc2c1 11.1%
Cc1cc(-c2ccc(/C=N/n3cnnc3)o2)c([N+](=O)[O-])cc1C -2.34%
CN1CCN(c2ccc(NC(=O)c3ccc4c(c3)[nH]c(=O)n4Cc3ccc(F)cc3)cc2)CC1 -0.35%
Cc1ccc(Cl)cc1-c1ccc(/C=N/n2cnnc2)o1 -0.56%
Clc1cc(-c2ccc(/C=N/n3cnnc3)o2)ccc1Br -1.55%
Nc1nnc2c(C(F)(F)F)nc3ccccc3n12 2.08%
O=C(NCCCN1CCOCC1)c1cnn2c(-c3ccccc3)cc(-c3ccccc3)nc12 -2.83%
Cn1c2ccccc2c(=O)c2c(O)cccc21 -1.24%
CCN(CC)CCOc1ccc2c(c1)C(=NNC(=O)c1ccccn1)c1cc(OCCN(CC)CC)ccc1-2 2.33%
CN(C)CCNc1ccc(-c2n[nH]c(=O)c3ccccc23)cc1[N+](=O)[O-] -1.97%
COc1ccc(/C=N/N(C)C2=NS(=O)(=O)c3ccccc32)cc1OC -2.83%
CCOCCCNc1c(CC)c(C)c(C#N)c2nc3ccccc3n12 0.59%
COc1cc(NC(=O)C2=C(C)OCCS2)c(Cl)cc1C(=O)NCCN1CCN(C)CC1 2.07%
Cc1cccn2c(=O)c(C=O)c(Nc3ccc(S(N)(=O)=O)cc3)nc12 2.01%
CCC1CCCCN1CCCNC(=O)c1cc2c(Cl)nc3ccccc3c2s1 (configuration not stated) 3.62%
COc1ccc(CCn2c(=N)c(C(=O)NCC3CCCO3)cc3c(=O)n4cccc(C)c4nc32)cc1OC (configuration not stated) -3.31%

inhibition, active:
CNC(=O)c1ccsc1NC(=O)c1ccc(S(=O)(=O)N2CCOCC2)cc1 37.1%
CC(=O)c1ccc(-c2ccc(Cn3c(C)nc4cc(N)c(C)nc43)cc2)cc1 42.1%
COc1cc(-c2nn3c(-c4cccc(C)c4)nnc3s2)cc(OC)c1OC 22.2%
CC(NS(=O)(=O)c1ccccc1)c1n[nH]c(=S)n1-c1ccccc1 (configuration not stated) 38.4%
O=C1Nc2cc(C(=O)N3CCC(N4CCCCC4)CC3)ccc2S/C1=C\c1ccccc1 53.6%
Cn1c(-c2sccc2OCc2cccc(C(F)(F)F)c2)n[nH]c1=S 58.2%
Nc1cccc2c1C(=O)N(Cc1nnc(-c3ccccc3Br)o1)C2=O 29.6%
CC(C)(C)CC(=O)Nc1nnc(SCC(=O)NCc2cccs2)s1 45.5%
CCc1cc(=O)oc2cc(C)cc(OCC(=O)N3CCC[C@@H]3C(=O)O)c12 32.9%
COc1ccc(Cc2nnc(NS(=O)(=O)Cc3ccccc3)s2)cc1 29.2%
C=CCn1c(-c2ccccc2OCC)n[nH]c1=S 40.4%
CCN1CCN(CCNC(=O)c2ccc3c(c2)NC(=O)/C(=C\c2ccc(OC)c(OC)c2)S3)CC1 31%
